Results filed as inconclusive are left out. A call without a number means that no potency is given here. The source made the active and inactive calls. The call rests on the fitted dose curve; in most records, active means well fitted inhibition curve with a large enough effect; inconclusive means small, poorly fitted or top-dose-only effect; inactive means flat fitted curve, though single readings scatter.
Potency means the concentration at half of the fitted maximal effect.

In the experiment the target is DNA repair nuclease/redox regulator APEX1 (Homo sapiens) (UniProt P27695). Kind of experiment: qHTS Validation Assay for Inhibitors of the Human Apurinic/apyrimidinic Endonuclease 1 (APE1) (AID 1705). To be noted: purified APE1 endonuclease activity, fluorescence, titration; series mostly up to 57.1 µM. An excerpt: Assay Provider: David M. Wilson, III, National Institute on Aging, NIH
Chain of DNA repair nuclease/redox regulator APEX1 (Homo sapiens) (P27695 whole entry, looked up): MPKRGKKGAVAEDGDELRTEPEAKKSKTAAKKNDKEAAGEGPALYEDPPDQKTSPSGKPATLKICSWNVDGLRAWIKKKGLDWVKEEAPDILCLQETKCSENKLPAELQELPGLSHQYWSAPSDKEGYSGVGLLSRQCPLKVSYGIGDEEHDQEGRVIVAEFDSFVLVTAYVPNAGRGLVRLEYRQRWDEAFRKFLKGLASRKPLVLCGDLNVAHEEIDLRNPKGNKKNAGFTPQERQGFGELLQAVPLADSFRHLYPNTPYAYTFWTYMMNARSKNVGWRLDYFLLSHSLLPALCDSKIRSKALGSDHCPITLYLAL
Screening Center PI: Austin, C.P.
Screening Center: NIH Chemical Genomics Center [NCGC]
The apurinic/apyrimidinic endonuclease APE1 is the primary mammalian enzyme responsible for the removal of abasic (or AP) sites in DNA and functions centrally in the base excision DNA repair (BER) pathway. […] Thus, targeting APE1 could improve the efficacy of current treatment paradigms by promoting selective sensitization or protection of diseased and normal cells, respectively.
Inhibition of APE1 activity was screened by utilizing double-stranded short substrate containing tetrahydrofuran (THF) abasic site labeled with rhodamine-type fluorophore (TAMRA) at the 5'-end and with non-fluorescent Black Hole Quencher-2 (BHQ-2) at the opposing 3'-end. An increase in the fluorescence intensity due to incision of the abasic site by APE1 was used to measure the enzyme activity.
1. Substrate: 50 nM final concentration of TAMRA/BHQ-2 substrate dispensed throughout the plate.
2. Enzyme: […] nM APE1 final concentration in columns 1, 2, 5-48. Column 1 is neutral (100% activity)
3. Control: Pintool transfer of control inhibitor NSC-13755 to column 2 of all assay plates. Two-fold, 16 pt dilution in duplicate to produce final concentrations in the […] uM - […] nM range.
3. Buffer columns in columns 3 and 4 were used as negative control (no enzyme).
Three uL of enzyme were dispensed to 1536-well Greiner black solid bottom plates. Compounds (23 nL) were transferred via Kalypsys pintool. The plates were incubated for 15 min at room temperature, and then 1 uL of substrate solution was added to start the reaction. The plates were immediately transferred into ViewLux High-throughput CCD imager (Perkin-Elmer) in order to measure the reaction progress in kinetic mode (three reads every 60 seconds) using 525 nm excitation and 598 nm emission fluorescence protocol. The fluorescence intensity difference between the third and the first time points was used to compute reaction progress.
As for `N[C@@H](CCC(=O)N[C@H](CSN=O)C(=O)NCC(=O)O)C(=O)O`, the Potency result is “inactive”.

Regarding `O=C(O)Cc1ccc(O)c(O)c1`, the Potency is 7.94 µM (active).

Turning to `Cc1ccc([N+](=O)[O-])cc1S(=O)(=O)N(C)C`, the Potency entry is “inactive”.

Turning to `NCCCNCCCCNCCCN`, the Potency result was “inactive”.

For `O=c1[nH]c(=O)c2nc3ccccc3nc2[nH]1`, the Potency result was “inactive”.

With `COc1ccccc1N1CCN(CCCNc2c(C)c(=O)n(C)c(=O)n2C)CC1`, the Potency entry was “inactive”.

`CC(N)=O`: the Potency entry is “inactive”.

For the molecule `NC(N)=[N+]1CCc2ccccc2C1`, the Potency result was “inactive”.

Regarding `CC(=O)O[C@H]1CC2(C)[C@@H](C[C@@H](O)[C@H]3[C@@]4(C)CC[C@@H](O)[C@@H](C)[C@@H]4CC[C@@]32C)C1=C(CCC=C(C)C)C(=O)O` (stereo not given in full), the Potency is 39.8 µM (active).

For `Cc1nc(N=Nc2ccc(S(=O)(=O)O)cc2S(=O)(=O)O)c(COP(=O)(O)O)c(C=O)c1O`, the Potency entry is “inactive”.

As for `CSC(=N)N`, the Potency entry was “inactive”.

As to `CSC(N)=NCCC[C@H](N)C(=O)O`, the Potency entry is “inactive”.

Regarding `COC(=O)C1=C(C)NC(C)=C([N+](=O)[O-])C1c1ccccc1C(F)(F)F` (stereo not given), the Potency result is “inactive”.

Regarding `CC[C@H](NC(=O)c1c(C)c(-c2ccccc2)nc2ccccc12)c1ccccc1`, the Potency entry is “inactive”.

`COc1ccc(CCN(C)CCc2ccc(OC)c(OC)c2)cc1OC`: the Potency entry was “inactive”.

As for `N#C/C(=C\c1ccc(O)c(O)c1)C(=O)NCCc1ccccc1`, the Potency entry is “inactive”.

Turning to `O=C(O)C1CN(CCCP(=O)(O)O)CCN1` (stereo not given), the Potency result was “inactive”.

`O=C1C2C=CC=CC2=NC(=S)N1CCN1CCC(=C(c2ccc(F)cc2)c2ccc(F)cc2)CC1` (stereo not given): the Potency result was “inactive”.

Regarding `COc1ccccc1N1CCN(CCN(C(=O)c2ccc(F)cc2)c2ccccn2)CC1`, the Potency result was “inactive”.

Regarding `C=CC[C@H](N)C(=O)O`, the Potency entry is “inactive”.

With `CCN(CC)CCCCCCCCOC(=O)c1cc(OC)c(OC)c(OC)c1`, the Potency entry was “inactive”.

Turning to `O=C(O)C1CCCNC1` (stereo not given), the Potency entry is “inactive”.

Turning to `CC(C)(C)NCC(O)COc1cccc2[nH]c(=O)[nH]c12` (stereo not given), the Potency result was “inactive”.

Turning to `O=c1ccn([C@@H]2O[C@H](COP(=O)(O)OP(=O)(O)O)[C@@H](O)[C@H]2O)c(=O)[nH]1`, the Potency entry is “inactive”.

With `Cc1cccc(C)c1OCC(N)C(C)C` (stereo not given), the Potency result was “inactive”.

With `CCC1(O)CC2CN(CCc3c([nH]c4ccccc34)[C@@](C(=O)OC)(c3cc4c(cc3OC)N(C)C3[C@]45CCN4CC=C[C@@](CC)([C@@H](OC(C)=O)[C@]3(O)C(=O)OC)[C@H]45)C2)C1` (stereo not given in full), the Potency entry was “inactive”.

As for `NC(C(=O)N[C@@H]1C(=O)N2C(C(=O)O)=C(Cl)CS[C@H]12)c1ccccc1` (stereo not given in full), the Potency entry is “inactive”.

For the molecule `CC(=O)[C@H]1CCC2C3CC=C4C[C@@H](OS(=O)(=O)O)CC[C@]4(C)C3CC[C@@]21C` (stereo not given in full), the Potency entry is “inactive”.

Regarding `N[C@@H](Cc1ccc(O)c(I)c1)C(=O)O`, the Potency entry is “inactive”.

Turning to `CCOC(=O)C12CC1/C(=N/O)c1ccccc1O2` (stereo not given), the Potency result is “inactive”.

In the case of `c1ccc2c(c1)CC(N1CCN(c3cccc4c3OCCO4)CC1)C2`, the Potency entry is “inactive”.

With `NC(=O)c1cc[n+](CC2=C(C(=O)O)N3C(=O)[C@@H](NC(=O)[C@@H](c4ccccc4)S(=O)(=O)[O-])[C@H]3SC2)cc1`, the Potency is 14.1 µM (active).

With `O=C(O)C1=CCCNC1`, the Potency entry is “inactive”.

As to `CC(C)NCC(O)COc1ccc(CC(N)=O)cc1` (stereo not given), the Potency entry is “inactive”.

On to `N=C(N)SCCc1cnc[nH]1`, for which the Potency entry is “inactive”.

In the case of `N#Cc1cc2nc(O)c(O)nc2cc1[N+](=O)[O-]`, the Potency was 28.2 µM (active).

For the molecule `Nc1ccc(CCNc2ncnc3c2ncn3C2OC(CO)C(O)C2O)cc1` (stereo not given), the Potency entry was “inactive”.

Regarding `S=C(S)N1CCCC1`, the Potency entry is “inactive”.

Regarding `[N-]=[N+]=Nc1ccc(C(=O)CSC[C@H](NC(=O)CC[C@H](N)C(=O)O)C(=O)NCC(=O)O)cc1`, the Potency was 20 µM (active).

On to `O=c1oc(Cl)c(Cl)c2ccccc12`, for which the Potency entry was “inactive”.

(Values after PubChem BioAssay (NCATS).)
